Experimental findings from the OligoGym collection are described below.
Also: reference of the scale not given here.

In one experiment the target is AMOTL1. The experiment in a line: pooled miR-30 sensor sort-seq; sequence = guide strand. The note with it: shRNA.
As to TTGTCAGTCTGTGTGCTGCTGT, the sensor-assay potency score (higher = more potent) turned out to be 0.0814. Same read-out and setting: the same measure for TTTTTCAAACTTGTGGAGCTTG: 0.0773; for TTAACTTTGTTTGCAAACCTAC: 0.352.

The next experiment has as its target AMPH. The description is as above. The note with it: shRNA.
On to TTGCTGCTAAATATCCTCGGAG, for which the sensor-assay potency score (higher = more potent) was -0.441. Still for that read-out and setting: the same measure for TAATTCATCACATCTTCTGCAG: -0.0381; for TTTACTTTAGAACAATCTGTGA: -0.223. Still for that read-out and setting: then TAAATGAACCACCAGAAGCCGG, with -1.23; and TTTTTGATGGAAGTCTTCCCAC, with -0.336; and TTACTTTAGAACAATCTGTGAA, with -0.181. Same read-out and setting: then TTAACATAAAATCCAACTCGTC, with -0.669; and TTTCCTTATGAAACTTGGCTTC, with -0.107. For the sequence TCTGCATACACATAGATCCAGG, the sensor-assay potency score (higher = more potent) was -1.05. On the same count and under the same terms, the same measure for TAACATAAAATCCAACTCGTCT: -0.296; for TACTTTAGAACAATCTGTGAAG: -0.229; for TAGTCCACTAGCTTCCTGCTGC: 0.262. Still for that read-out and setting: then TTGTCTGTGAAGGTGACCGAGG, with -0.658; and TTTTACTTTAGAACAATCTGTG, with 0.225. Still for that read-out and setting: the same measure for TTCTTCGAACTGTTCGTCTTTT: -0.66. As to TTTTTTGCACACATGCTCCATT, the sensor-assay potency score (higher = more potent) was -0.524. The same measure, in the same setting: the same measure for TGATTTGGACTTGCTGTCGGGC: -0.73. In the case of TTCTGGAACAAAGTTGTCCTCA, the sensor-assay potency score (higher = more potent) is -0.205. On the same count and under the same terms, then TAGAGATTCGACTCTCATCCTT, with 0.077; and TTGATTGCTGCTAAATATCCTC, with -0.275.

Consider AAACTCTTCAAACACTTTCTGT, for which the sensor-assay potency score (higher = more potent) was -0.65. Same read-out and setting: then TAACAAAAGTGAACTCTTCAGG, with -0.296; and TTGTGAATAATGAAGTATCCTG, with -0.215; and TCATAGTCCACTAGCTTCCTGC, with -0.747.

The next experiment has as its target AMY2A. The description is as above. The note with it: shRNA.
Consider TTGTACAGCCTAGCATCCCAGA, for which the sensor-assay potency score (higher = more potent) is -1.14. The same measure, in the same setting: the same measure for TTAAGTAAGACATCTTCTCTCC: 0.353; for TACATTGCGGAAAATAACCATG: -1.22. Turning to TTATCCACAAAGACAAGCGCTC, the sensor-assay potency score (higher = more potent) is -0.172.

For the sequence TTAAAGAAAATGACCAGTCATC, the sensor-assay potency score (higher = more potent) was -0.896. The same measure, in the same setting: the same measure for TTTACCATCATTGAAATCCCAT: -0.145.

The target in another experiment is ANAPC5. The experiment is described as above. The note with it: shRNA.
Sequence TACAGTTTAAACACTTGGCTGA registered a sensor-assay potency score (higher = more potent) of 0.833. Still for that read-out and setting: the same measure for TTTTGATCACATAACATCCATA: -1.19; for TTTGACAGTGTAATATCTGGGC: 0.588. TCACATAACATCCATAACTGGG: the sensor-assay potency score (higher = more potent) was -0.755. On the same count and under the same terms, then TTGAACTGAAAACATCTTGGAC, with -0.413; and TTTGATTCTGATCTGCACTGAA, with 0.516. Sequence TACACTTGTTTTGTGAACCTCT came in with a sensor-assay potency score (higher = more potent) of 0.756.
